The values below come from PubChem BioAssay (NCI).

Some test systems named below: SK-MEL-2 melanoma; EKVX NSCLC; SN12C renal; UO-31 renal; TK-10 renal; ACHN renal; A498 renal; CCRF-CEM leukemia; MOLT-4 leukemia; SR leukemia; RPMI-8226 leukemia; OVCAR-8 ovarian; OVCAR-5 ovarian; OVCAR-4 ovarian; SK-OV-3 ovarian; IGROV1 ovarian; OVCAR-3 ovarian; HS 578T breast; NCI/ADR-RES ovarian.
Holding throughout (assay): NCI-60 one-dose screen, 48 h (100 = growth as untreated, 0 = no growth, -100 = all killed)
Holding throughout (details): 10 µM unless noted

The panel holds about 83,000 compounds, 20% with a hit somewhere; the sample as a whole holds those more often.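 Testing used 96-well plates and a 48-hour single-concentration exposure. Example: -40 means 40% of the starting cells died.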 Unmarked numbers belong to inactive results. Active and inactive are the calls of the source. The calls were made as follows: active = growth percent below 10; inactive = the rest.

In the case of `COc1ccccc1S(=O)(=O)Nc1ccc2c3c(cc(-c4ccoc4)nc13)C(=O)N2C`, the growth in the assay with SK-MEL-2 melanoma is 74.8%; with EKVX NSCLC, 66.4%; in the assay on SN12C renal, 82.3%; in the assay with UO-31 renal it was 39.9%; in the assay on TK-10 renal, 37.5%; in the assay on ACHN renal, 70.6%. Also, the growth in the assay with A498 renal was 71.7%; with CCRF-CEM leukemia, 76.5%; with MOLT-4 leukemia, 75.8%; with SR leukemia, 59.2%; with RPMI-8226 leukemia, 15.5%; in the assay on OVCAR-8 ovarian, 70.5%. The growth with OVCAR-5 ovarian is 76.3%; in the assay with OVCAR-4 ovarian, 55.1%; in the assay with SK-OV-3 ovarian, 59.3%; in the assay with IGROV1 ovarian, 62%; with OVCAR-3 ovarian it was 74%; in the assay with HS 578T breast, 56.2%. In addition, the growth with NCI/ADR-RES ovarian is 55.1%.

For the compound `Nc1nc(Cl)cc(NCCCCNc2cc(Cl)nc(N)n2)n1`, the growth in the assay on SK-MEL-2 melanoma is 87.6%; in the assay with EKVX NSCLC it was 102%; in the assay on SN12C renal, 126%; in the assay on UO-31 renal, 96.5%; in the assay on TK-10 renal, 111%; with ACHN renal, 107%. In addition, the growth in the assay with A498 renal was 174%; with CCRF-CEM leukemia, 84.5%; with MOLT-4 leukemia, 94.8%; in the assay with SR leukemia, 98.9%; in the assay with RPMI-8226 leukemia, 96.4%; in the assay on OVCAR-8 ovarian, 99.5%. For the same compound, the growth was 94.9% in the assay on OVCAR-5 ovarian; 104% in the assay on OVCAR-4 ovarian; 113% with SK-OV-3 ovarian; -19.9% (active) in the assay on IGROV1 ovarian; 126% in the assay with HS 578T breast.

For `COc1ccc(N)c(S)c1`, the growth in the assay with SK-MEL-2 melanoma is 108%; in the assay with EKVX NSCLC, 91.7%; in the assay on SN12C renal it was 94.4%; in the assay on UO-31 renal it was 78.9%; with TK-10 renal, 105%; in the assay with ACHN renal, 98.2%. Besides, the growth with A498 renal was 112%; in the assay with CCRF-CEM leukemia, 98.2%; with MOLT-4 leukemia it was 91%; in the assay with SR leukemia it was 103%; in the assay on RPMI-8226 leukemia, 95.9%; with OVCAR-8 ovarian it was 90.6%. Moreover, the growth in the assay with OVCAR-5 ovarian is 104%; with OVCAR-4 ovarian, 96%; in the assay on SK-OV-3 ovarian, 85%; with IGROV1 ovarian, 94.9%; in the assay with OVCAR-3 ovarian, 110%; in the assay with HS 578T breast, 102%. For the same compound, the growth with NCI/ADR-RES ovarian was 98.4%.

Consider `OC(COc1ccccc1Cl)CN1CCN(c2ccc(Cl)cc2)CC1` (stereo not given), for which the growth in the assay on SK-MEL-2 melanoma was 126%; in the assay with EKVX NSCLC, 106%; in the assay with SN12C renal, 106%; in the assay with UO-31 renal, 81.7%; in the assay on TK-10 renal it was 117%; in the assay on ACHN renal it was 94.6%. Besides, the growth with A498 renal is 78.6%; in the assay with CCRF-CEM leukemia it was 46%; with MOLT-4 leukemia, 95.3%; in the assay with SR leukemia, 92.3%; in the assay on RPMI-8226 leukemia it was 86.6%; in the assay with OVCAR-8 ovarian it was 104%. Further, the growth with OVCAR-5 ovarian was 81.9%; in the assay on OVCAR-4 ovarian, 91.7%; in the assay with SK-OV-3 ovarian, 114%; in the assay on IGROV1 ovarian, 96%; with OVCAR-3 ovarian it was 106%; in the assay with NCI/ADR-RES ovarian, 115%.

For the compound `O=C(O)c1ccc2nc(-c3ccc(OCCCCCOc4ccc(-c5nc6ccc(C(=O)O)cc6[nH]5)cc4)cc3)[nH]c2c1`, the growth is 101% in the assay on SK-MEL-2 melanoma; 113% in the assay with EKVX NSCLC; 62.2% in the assay on SN12C renal; 90.5% in the assay with UO-31 renal; -2.6% (active) with TK-10 renal; 98.4% in the assay on ACHN renal. The growth is 53.6% in the assay with A498 renal; 76.1% with CCRF-CEM leukemia; 87.7% in the assay with MOLT-4 leukemia; 120% in the assay on SR leukemia; 123% in the assay on RPMI-8226 leukemia; 49% in the assay on OVCAR-8 ovarian. The growth in the assay on OVCAR-5 ovarian is 9.11% (active); in the assay with OVCAR-4 ovarian, 82.6%; in the assay with SK-OV-3 ovarian it was 48.8%; in the assay with IGROV1 ovarian it was 109%; in the assay with HS 578T breast it was 82.7%; with NCI/ADR-RES ovarian, 33.1%.

For `Cc1ccc2oc(=O)cc(C3C(C#N)=C(N)Oc4c3ccc3ccccc43)c2c1` (stereo not given), the growth is 66.2% in the assay with SK-MEL-2 melanoma; 77.6% with EKVX NSCLC; 92.6% with SN12C renal; 72.3% in the assay with UO-31 renal; 91.9% with TK-10 renal; 99% in the assay on ACHN renal. Further, the growth in the assay with A498 renal is 89.1%; with CCRF-CEM leukemia it was 81.9%; with MOLT-4 leukemia it was 46.3%; with SR leukemia, 27.6%; in the assay on RPMI-8226 leukemia it was 70.2%; in the assay with OVCAR-8 ovarian, 85.8%. Further, the growth was 99.3% in the assay with OVCAR-5 ovarian, 87.8% in the assay on OVCAR-4 ovarian, 75.6% in the assay with IGROV1 ovarian and 85.5% in the assay on HS 578T breast.

`Cn1c2ccccc2c2ssc(=S)c21`: the growth in the assay on SK-MEL-2 melanoma was 92.8%; in the assay with EKVX NSCLC, 39.5%; in the assay on SN12C renal, 116%; in the assay with UO-31 renal, 84%; in the assay on TK-10 renal it was 111%; in the assay on ACHN renal it was 114%. Moreover, the growth with A498 renal is 86.1%; in the assay with CCRF-CEM leukemia it was 116%; with MOLT-4 leukemia it was 75.5%; with SR leukemia, 103%; in the assay with RPMI-8226 leukemia, 124%; in the assay with OVCAR-8 ovarian, 102%. For the same compound, the growth is 99.7% with OVCAR-5 ovarian; 89.5% in the assay with OVCAR-4 ovarian; 119% in the assay on SK-OV-3 ovarian; 70.3% in the assay on HS 578T breast; 86.8% in the assay on NCI/ADR-RES ovarian.

Consider `NS(=O)(=O)c1ccc(-n2nc(-c3ccc(Cl)cc3)ccc2=O)cc1`, for which the growth was 86.1% with SK-MEL-2 melanoma; 99.7% in the assay on EKVX NSCLC; 109% in the assay on SN12C renal; 91.7% in the assay with UO-31 renal; 123% in the assay with TK-10 renal; 101% with ACHN renal. In addition, the growth was 102% with A498 renal; 86.4% in the assay on CCRF-CEM leukemia; 96.4% with MOLT-4 leukemia; 64.4% with SR leukemia; 99% with RPMI-8226 leukemia; 102% in the assay on OVCAR-8 ovarian. For the same compound, the growth with OVCAR-5 ovarian is 99.9%; in the assay on OVCAR-4 ovarian it was 100%; in the assay with SK-OV-3 ovarian it was 93.8%; in the assay with OVCAR-3 ovarian, 106%; in the assay with HS 578T breast, 88.2%; in the assay on NCI/ADR-RES ovarian, 68.4%.

Regarding `O=[N+]([O-])c1ccc(NS(=O)(=O)c2ccccc2)c2ccccc12`, the growth in the assay on SK-MEL-2 melanoma is 12.1%; with EKVX NSCLC it was 38.2%; in the assay with SN12C renal it was 44.5%; in the assay on UO-31 renal, 25.5%; with TK-10 renal, 53.1%; in the assay on ACHN renal it was 63.6%. Also, the growth is 35.9% with A498 renal; 40.3% in the assay on CCRF-CEM leukemia; 38% in the assay on MOLT-4 leukemia; 11.7% with RPMI-8226 leukemia; 63.1% in the assay on OVCAR-8 ovarian; 84.4% in the assay on OVCAR-5 ovarian. The growth is 40.6% with OVCAR-4 ovarian; 34.7% in the assay on SK-OV-3 ovarian; 30.2% with IGROV1 ovarian; 25.5% in the assay on OVCAR-3 ovarian; 48% in the assay on HS 578T breast; 51% in the assay on NCI/ADR-RES ovarian.
